Laboratory results reported in PubChem BioAssay AID1510 (The Scripps Research Institute Molecular Screening Center, 2009).
Hit rate of the full screen: of about 220,000 compounds, about 570 (0.26%) were called active. Cut-off read from the data, not from the text of the source: active = inhibition above about 29%; inactive = the rest. The sample as a whole holds a higher share of actives than the screen did.

These compounds were tested against Sphingosine 1-phosphate receptor 4 (Homo sapiens) (UniProt O95977) (assay: blockers of human S1P4 receptor – cell-based, primary screen (AID 1510;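 note: 0% = wells stimulated with agonist and 100% = vehicle wells without agonist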)). Settings: S1P4-expressing cells, antagonist mode, reporter read-out; at 4.98 µM; hits give high values.
Sequence of Sphingosine 1-phosphate receptor 4 (Homo sapiens) (O95977 whole entry, looked up): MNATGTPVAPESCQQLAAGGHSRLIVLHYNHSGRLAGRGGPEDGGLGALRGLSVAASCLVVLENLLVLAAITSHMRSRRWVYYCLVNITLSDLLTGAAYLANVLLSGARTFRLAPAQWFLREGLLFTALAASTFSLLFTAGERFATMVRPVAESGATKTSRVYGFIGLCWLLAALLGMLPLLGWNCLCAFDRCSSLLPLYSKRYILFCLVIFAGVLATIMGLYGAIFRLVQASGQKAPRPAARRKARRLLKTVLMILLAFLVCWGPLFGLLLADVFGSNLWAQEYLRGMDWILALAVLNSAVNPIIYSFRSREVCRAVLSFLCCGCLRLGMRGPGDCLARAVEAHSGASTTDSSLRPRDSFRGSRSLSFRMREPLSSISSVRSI

inhibition, inactive:
O=C(C1CCN(S(=O)(=O)c2ccc(Br)s2)CC1)N1CCN(C2CCCCC2)CC1 -2.03%, O=C(Cc1ccc(-c2ccccc2)cc1)NC(c1ccccc1)c1ccccc1 -5.23%, O=C(Nc1ccccc1Cc1ccccc1)c1ccc2c(c1)SC1=NS(=O)(=O)CCN12 -10.9%, Cc1cc(SCC(=O)c2ccccc2)nc(SCC(=O)c2ccccc2)n1 -17.1%, O=C(O)/C=C/c1ccc2c(c1)OCCO2 -7.83%, Nc1c(C(=O)O)cnn1-c1ccccc1 -7.33%, COc1ccc(CCCc2nnc(SCc3nc4ccccc4c(=O)[nH]3)n2C)cc1 3.12%, Cc1ccc(OCCOCCOc2ccc(Br)cc2/C=N\NC(=O)c2ccncc2)cc1 -17.4%, Oc1ccc(-c2nncn2-c2ccccc2)cc1 -11.3%, CC(=O)c1c(-c2ccccc2)c2ccccc2[nH]c1=O -27.5%, CC(=O)Nc1ccc(S(=O)(=O)N2CCN(c3ccc([N+](=O)[O-])c(NCCN4CCOCC4)c3)CC2)cc1 -3.22%, COCCCNC(=S)NNC(=O)C(O)(c1ccccc1)c1ccccc1 -8.87%, CC(C)c1ccc(Nc2ncccc2C#N)cc1 -16.8%, Cn1c(N)c(C(=O)COC(=O)c2cnc(Cl)c(Cl)c2)c(=O)n(C)c1=O -6.76%, CCCCCC1CCC(c2nnc(SCC(C)=O)o2)CC1 (centres undefined) -13.8%, COc1cccc(NC(=O)c2nn(-c3ccc(OC)cc3OC)c(=O)c3ccccc23)c1 -8.83%, CC(=O)Oc1c(C(=O)c2nnc(C)o2)c(=O)n(Cc2ccccc2)c2ccccc12 -3.21%, O=C(CC(=O)Nc1ccc(Cl)c(Cl)c1)N/N=C/c1ccc(O)cc1 -17.9%, Cc1cc(Nc2cccc(C)c2C)n2ncnc2n1 -10.4%, Cc1nc2cc3c(cc2s1)OCO3 -20.6%, COCCCN(C(=S)Nc1c(C)cc(C)cc1C)C(C)c1ccncc1 (centres undefined) -9.1%, CCc1ccc(S(=O)(=O)NCC(O)COc2ccc(OC)cc2)cc1 (centres undefined) 2%, Cc1nc2nc(SCC(=O)c3ccccc3)[nH]c2cc1Br 6.48%, CCN(CC)S(=O)(=O)c1ccc(C)c(NC(=O)COc2ccc(Br)cc2Cl)c1 -3.44%, CC(C)c1ccc(NC(=O)CCN2C(=O)c3ccc([N+](=O)[O-])cc3C2=O)cc1 -5.92%, CC(C)NC(=O)NCCCCCCS(C)=O (centres undefined) -8.38%, Cc1ccc(S(=O)(=O)Nc2nc3ccccc3s2)cc1[N+](=O)[O-] -9.6%, Nc1nnc(SCC(=O)Nc2ccc3nc(SCC(=O)Nc4ccccc4)sc3c2)s1 -10.8%, Cc1cc(=O)n2[nH]c(-c3sccc3-n3c(C)ccc3C)cc2n1 -27%, CCOc1ccc(C(C)=O)cc1COC(=O)c1cnc(Cl)c(Cl)c1 -30.6%, Cc1cc(C)cc(OCC(=O)O/N=C(\N)Cc2ccc([N+](=O)[O-])cc2)c1 -5.5%, CC(=O)Nc1ccc(S(=O)(=O)NC2(C(F)(F)F)C(=O)Nc3c2c(=O)[nH]c(=O)n3Cc2ccccc2)cc1 (centres undefined) -16.6%, O=C(/C=C/c1ccc(Cl)cc1Cl)NCc1ccco1 3.88%, C=C(C)CNC(=S)Nc1ccc(S(=O)(=O)Nc2cnc3ccccc3n2)cc1 2.29%, Cc1coc2c(O)cc3c(c12)OC1(N2CCCCC2)C(=O)NCCCC31 (centres undefined) 9.33%, Cc1cc(-c2cccs2)nc(-n2cccc2)n1 -8.93%, O=C(NNC(=S)NC(=O)c1cn(-c2ccccc2)nc1-c1ccccc1)c1ccncc1 13.1%, O=C(NNC(=S)Nc1ccc(Br)cc1Cl)c1ccco1 -12.4%, O=C(O)CSc1nccn1-c1cccc(Cl)c1 -14.5%, COc1ccc2ccccc2c1CNc1nnnn1C 6.29%, Cc1ccc(SC(CC(=O)c2ccc(C(C)(C)C)cc2)C(=O)O)cc1 (centres undefined) 26%, NC(=O)COC(=O)c1cc(S(=O)(=O)N2CCN(c3ccccc3)CC2)ccc1Cl -4.86%, CC(C)C(C)(C#N)NC(=O)CSc1nncn1-c1ccccc1 (centres undefined) -9.99%, O=C(Nc1nc2ccc([N+](=O)[O-])cc2s1)c1ccncc1 -29%, O=C(Nc1ccc(Cl)cc1)Nc1ccc(C(=O)N2CCOCC2)cc1 6.4%, CC1CCCC(NC(=O)c2cccc(N3CCCC3=O)c2)C1C (centres undefined) -7.04%, COC(=O)c1ccc(S(=O)(=O)NCc2ccccc2)n1C -20.7%, CC(=O)Nc1ccc(S(=O)(=O)Nc2nccc(/C=C/c3ccccc3F)n2)cc1 -21.4%, COc1ccc(Cl)cc1CSc1ncn[nH]1 -3.23%, Cc1ccc(Oc2cc(NC(=O)CCCn3nc(C)c([N+](=O)[O-])c3C)cc([N+](=O)[O-])c2)cc1 -12.2%, C/C(=N\Nc1ccc([N+](=O)[O-])cc1)c1ccc(-n2nncc2C(C)(C)C)cc1 -11.5%, COc1ccc(C)c(Cn2c(-c3nonc3N)nc3ccccc32)c1 -20.7%, CC(=O)c1cc(C#N)c(N2CC(C)OC(C)C2)nc1C (centres undefined) -33.6%, CC(C)(C)NC(=O)C(=O)NCc1ccncc1 -14.6%, Cc1ccc2cc(/C=N/Nc3ccc(C(=O)O)cc3)c(Cl)nc2c1 4.36%, O=C(NCCOc1ccccc1Cl)C(=O)Nc1ccccc1 -2.25%, Fc1ccc(Nc2nnns2)cc1 -8.7%, CC(=O)Nc1nonc1-c1nc2ccccc2n1Cc1ccccn1 -6.67%, O=C(CSc1nnnn1-c1ccc(O)cc1)c1ccc(F)cc1 6.46%, O=C1c2cccc3cc(Br)cc(c23)C(=O)N1Nc1ccccc1 -15.2%, Cc1cccc(NC(=S)NC(=O)c2ccc(Br)o2)c1 -1.45%, CC(C(=O)NC1CCCC1)N(c1ccc(Oc2ccccc2)cc1)S(C)(=O)=O (centres undefined) -5.41%, Cc1[nH]c2ccccc2c1-c1ccc(Cl)nn1 2.48%, CCC(C)(C)C1CCC(=NNC(=O)c2ccc(Br)o2)CC1 (centres undefined) -7.44%, CCOC(=O)c1sc(NC(=O)CSc2nc(O)c(Cc3ccccc3)c(=O)[nH]2)nc1C -8.89%, CN(C(=O)CSc1nnc(Nc2ccccc2)s1)C1CCS(=O)(=O)C1 (centres undefined) -10.1%, CN(C)CCNC(CC(=O)Nc1ccc(Cl)c(Cl)c1)C(=O)O (centres undefined) 0.14%, CCOC(=O)Cc1ncccc1C(=O)Nc1ccc(OC(F)(F)F)cc1 -25.3%, CC(C)N(C)C(=O)CCc1nnc(CCc2c[nH]c3ccccc23)o1 -1.14%, CCNC(=O)NNC(=O)C1CC(c2cccs2)=NO1 (centres undefined) -2.29%, CC(C)Sc1nnc([C@H](Cc2ccccc2)NC(=O)OC(C)(C)C)o1 -0.59%, CCc1c(C)nc2cc(C)[nH]n2c1=O 5.94%, CC(C)c1cc(NCc2ccccn2)n2c(nc3ccccc32)c1C#N 12.6%, Cc1cc(C(C)(C)C)oc1C(=O)N(CC(=O)NC1CCCC1)Cc1ccc(Cl)cc1 -6.52%, COc1ccc(/C=N/NC(=O)Nc2ccc3nsnc3c2)c(OC)c1 9.36%, Cc1ccc(C2CCN(C(=S)Nc3cccc(Cl)c3)C2)cc1 (centres undefined) 3.99%, O=C(Nc1ccccc1)N1CCN(C2c3ccccc3-c3ccccc32)CC1 -2.81%, COC(=O)C1=C(Nc2ccc(C)cc2)C=C(C)C(C(=O)OC)C1c1ccc(F)cc1 (centres undefined) -18%, Cc1csc(CN(C)C(=O)CC2C(=O)NCCN2CC(C)(C)C)n1 (centres undefined) 2.01%, CC(=O)N1N=C(c2ccncc2)OC1(Cc1ccccc1)Cc1ccccc1 23.2%, COCc1cc(=O)oc2cc(NS(=O)(=O)c3ccc(C)cc3)ccc12 13.1%

inhibition, active:
COc1ccc(-c2csc(NC3OC(=O)c4ccccc43)n2)cc1 (centres undefined) 30.9%, O=C(Nc1ccccc1)c1nnsc1S(=O)(=O)c1ccc(Cl)cc1 93.8%, O=C1C=C(c2ccc(Cl)cc2)C(=O)N1Nc1ccccc1 34.7%, Nc1nonc1-c1nc2ccccc2n1Cc1ccc(F)cc1 38.9%, O=C(Nc1ccccc1Cl)/C(Cl)=C(\Cl)S(=O)c1ccccc1 (centres undefined) 98.4%, O=C1c2cccc3c([N+](=O)[O-])ccc(c23)C(=O)N1CC1CCCO1 (centres undefined) 77.4%, Cc1cc2oc(C(=O)Nc3c(C)n(C)n(-c4ccccc4)c3=O)c(C)c2cc1Cl 29.2%, C=CS(=O)c1sc(Cl)c(N2CCOCC2)c1[N+](=O)[O-] (centres undefined) 46.3%, CNc1ccc(SC#N)cc1 30.8%, O=C(CC(O)(C(F)(F)F)C(F)(F)F)Nc1ccc(Cl)c(Cl)c1 33.2%, O=C(/C=C/Sc1ncn[nH]1)c1ccc(Cl)cc1 47.2%, Cc1cc(C)nc(S/C=C/C(=O)c2ccccc2)n1 54.5%, C[C@@H](NC(=O)OC(C)(C)C)c1nnc(S(=O)(=O)Cc2ccccc2)o1 64%
